Assay outcomes deposited in PubChem BioAssay by Johns Hopkins Ion Channel Center.
CHT PAM: allosteric activators of human choline transporter CHT; Q9GZV3; CHT-expressing cells, membrane potential dye, choline EC20; stronger effect = higher value; LV-AA mutant CHT in HEK293 cells; B-score at 10 µM; hit rate 0.49% among 310,000; AID 488977;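 active = initial fluorescence not abnormally high and integrated response B-score, plate-corrected, over 3 SD above library mean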
Target sequence (Q9GZV3 whole entry, looked up): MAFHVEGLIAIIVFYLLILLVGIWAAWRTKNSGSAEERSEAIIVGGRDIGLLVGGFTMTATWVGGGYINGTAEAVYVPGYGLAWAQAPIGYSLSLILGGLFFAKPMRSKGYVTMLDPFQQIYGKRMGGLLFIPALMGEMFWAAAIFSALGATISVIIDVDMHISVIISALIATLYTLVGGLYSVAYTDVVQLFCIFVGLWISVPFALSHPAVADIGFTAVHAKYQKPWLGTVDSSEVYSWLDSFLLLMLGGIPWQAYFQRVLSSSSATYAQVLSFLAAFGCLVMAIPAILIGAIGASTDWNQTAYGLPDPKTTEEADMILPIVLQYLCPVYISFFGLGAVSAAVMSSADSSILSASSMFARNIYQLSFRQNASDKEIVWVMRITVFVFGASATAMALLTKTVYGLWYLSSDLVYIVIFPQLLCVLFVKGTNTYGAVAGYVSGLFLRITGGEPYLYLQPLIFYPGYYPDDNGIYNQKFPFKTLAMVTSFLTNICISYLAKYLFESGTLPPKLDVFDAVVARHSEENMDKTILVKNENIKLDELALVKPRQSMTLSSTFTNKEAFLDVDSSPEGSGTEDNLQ
ANO1 activ: activators or potentiators of mouse TMEM16A chloride channel. HEK293 TMEM16A/YFP-H148Q/I152L, iodide quench fluorescence; stronger effect = lower value. AID 623877. hit rate 0.3% among 340,000. B-score at 10 µM;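 active = fluorescence-ratio B-score plate-corrected deviation score at least 3 library SD below zero, with starting fluorescence score within 5 deviations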;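 also: channel opened by trigger with iodide after compound preincubation; score built on the fluorescence ratio of max minus min over baseline; more negative score means more quench and so TMEM16A activation or potentiation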
TMEM16A inh: blocks the mouse calcium-activated chloride channel TMEM16A; hit rate 1.2% among 310,000; normalized B-score (activity score, 25-100; higher = stronger inhibition) at 10 µM; Q8BHY3; HEK293 TMEM16A/YFP iodide influx fluorescence, ionomycin;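 active = ratio plate-corrected score three or more library SD toward inhibition, starting fluorescence score within five deviations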;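 also: score derived from kinetic fluorescence span divided by baseline fluorescence per well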
CHT inh: inhibitors of human choline transporter CHT; hit rate 0.86% among 310,000; B-score at 10 µM; CHT-expressing cells, membrane potential dye, choline response; stronger effect = lower value; AID 488975; Q9GZV3;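 active = B-score over 3 SD under the library average, and starting fluorescence ratio not unusually high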;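 also: choline stimulus applied at its EC90 after an EC20 pre-addition; B-score computed on integrated fluorescence ratio after choline addition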
TMEM16A reconf: reconfirmed blocker of mouse TMEM16A calcium-activated chloride channel. shares compounds with TMEM16A inh. HEK293 TMEM16A/YFP-H148Q, iodide quench fluorescence; ionomycin added to raise cell calcium. inhibition, % at 10 µM. hit rate 39% among 2,300. AID 652189;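 active = mean duplicate percent inhibition, scaled so buffer wells are 0 and the reference blocker 100, over three buffer SD above buffer mean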
TMEM16A Ca cntr: alters calcium mobilization in TMEM16A HEK293 cells, counter-screen | shares compounds with TMEM16A inh | TMEM16A/YFP HEK293, Fluo4 calcium mobilization | calcium response (% of ionomycin), % at 10 µM | hit rate 2% among 2,300;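 active = duplicate-averaged calcium signal over 20% of the ionomycin maximum, relative to buffer baseline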;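 also: each well's signal is peak minus trough fluorescence divided by its pre-addition baseline; 0% = buffer wells and 100% = ionomycin wells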
Parental YFP cnt: acts in parental YFP-HEK293 cells lacking TMEM16A, counter-screen; 2,300 tested, under 10 active; shares compounds with TMEM16A inh; AID 652233; iodide YFP quench, ionomycin; YFP ratio F(max-min)/F0 at 10 µM;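 active = yellow fluorescent protein signal ratio exceeding the buffer control mean by over 5 SD of those controls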;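 also: ratio is mean of duplicate wells from kinetic YFP trace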
ClC-1 rat inh: selectivity of TMEM16A inhibitors: inhibition of rat ClC-1 chloride channel | shares compounds with TMEM16A inh | CHO ClC-1-YFP, iodide influx fluorescence quench; iodide control reads 0, buffer control 100 | ratio percent, % at 10 µM | 2,300 tested, under 10 active | AID 652236;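 active = duplicate-mean ratio percent above the mean of iodide-only control wells, which defines zero, plus 5 of their SD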;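 also: higher percent means stronger block of ClC-1 iodide influx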
Active calls of the source: *; i = inactive; . = not tested or not shown. The list is not random: actives were taken first. Their share in the collection is about 2.3%.

SMILES	CHT PAM	ANO1 activ	TMEM16A inh	CHT inh	TMEM16A reconf	TMEM16A Ca cntr	Parental YFP cnt	ClC-1 rat inh
COc1ccc(N2Nc3n[nH]c(N)c3N2)cc1	i	i	i	i	i	i	-1.1	-4
CCOC(=O)N1CCC(NC(=O)Cn2nc(Cc3ccncc3)c3ccccc3c2=O)CC1	i	i	i	i	.	.	.	.
Cc1ccc(S(=O)(=O)/N=C2/NC(=O)/C(=C/c3cc([N+](=O)[O-])ccc3O)S2)cc1	i	i	i	i	.	.	.	.
Cc1ccc(Cl)cc1NC(=O)CC(O)(C(F)(F)F)C(F)(F)F	i	i	100*	i	42%*	i	-0.95	-18
O=[N+]([O-])c1ccc(O)c(-c2nc(-c3ccccc3)c(-c3cccs3)[nH]2)c1	i	i	25*	i	67%*	i	-0.9	-10
Cc1cc(C(=O)COc2ccccc2C(N)=O)c(C)n1CC1CCCO1 (stereo unspecified)	i	i	100*	i	20%*	i	-0.81	-33
CCSc1nnc(NC(=O)NC(CC)(C(F)(F)F)C(F)(F)F)s1	i	i	100*	i	16%*	i	-1	-18
CCCn1nc(NC(=O)c2cccs2)c2cc3cc(C)ccc3nc21	i	i	i	i	.	.	.	.
Cc1ccccc1NC(=O)CCCSc1nc2ccccc2s1	i	i	100*	i	i	i	-0.85	-12
CCOc1cc(S(=O)(=O)NCCc2ccc(OC)c(OC)c2)c(OCC)cc1-n1cnnn1	i	i	25*	i	i	i	-0.94	-2
COc1ccc(Nc2nc(-c3sc(N)nc3C)cs2)cc1	i	i	i	i	.	.	.	.
Cc1ccc(C(=O)N2CCCC(C(=O)c3ccc(Oc4ccccc4)cc3)C2)cn1 (stereo unspecified)	i	i	100*	i	29%*	i	-0.89	-10
CN(c1ccccc1)S(=O)(=O)c1ccc(NC(=O)c2nc(S(C)(=O)=O)ncc2Cl)cc1	i	-5.5*	25*	i	18%*	i	-1	-5
Cc1nc(-c2ccc(Cl)cc2)sc1C1(C)CC(c2ccc(Cl)cc2)=NO1 (stereo unspecified)	i	i	25*	i	i	i	-0.93	0
Cc1cccn2c(=O)c3cc(C(=O)NC4CCCCCC4)sc3nc12	i	i	i	i	.	.	.	.
COc1ccc(OCCn2c(=N)n(CCO)c3ccccc32)cc1	i	i	i	i	.	.	.	.
CCOc1cc(C(=O)Nc2cc(C)ccn2)cc(OCC)c1OCC	i	i	100*	i	i	i	-1.4	-2
Cc1c(/C=N/NC(=O)c2ccccc2O)c2ccccn2c1C(=O)c1ccc(F)cc1	i	i	100*	i	34%*	i	-0.92	-14
Cc1ccc(SCCNS(=O)(=O)c2ccc3c(c2)OCCO3)cc1	i	i	25*	i	i	i	-1.1	-9
Cc1ccc(NCC(=O)Nc2cccc(F)c2)cc1S(=O)(=O)N1CCCCCC1	i	i	100*	i	34%*	i	-0.94	-12
Cc1c(Cc2ccc3c(c2)OCO3)sc(NC(=O)c2ccccc2)c1C(N)=O	i	i	i	i	i	i	-1.1	0
COc1ccc(NC(=S)N2CCNC(=O)C2CC(=O)Nc2ccc(C)cc2)cc1 (stereo unspecified)	i	i	i	i	.	.	.	.
Cc1nn(-c2ccccc2)c(C)c1/C=N\N1CCN(c2ccc(Cl)cc2)CC1	i	i	25*	i	i	i	-1.1	-10
CCCCn1c(NC(=O)c2ccco2)c(S(=O)(=O)c2ccc(C)cc2)c2nc3ccccc3nc21	.	i	.	.	.	.	.	.
COc1ccc2[nH]cc(CCNS(=O)(=O)c3ccc(C)cc3)c2c1	i	i	i	i	.	.	.	.
SMILES	CHT PAM	ANO1 activ	TMEM16A inh	CHT inh	TMEM16A reconf	TMEM16A Ca cntr	Parental YFP cnt	ClC-1 rat inh
Cc1ccc(S(=O)(=O)N/N=C/c2c[nH]c3ccccc23)cc1	i	i	25*	i	28%*	i	-0.9	-32
COc1cccc(CNC(=O)c2ccc(NS(=O)(=O)c3ccc4[nH]c(=O)[nH]c4c3)cc2)c1	.	i	.	.	.	.	.	.
O=c1cc(-c2ccccc2)oc2ccc(O)cc12	i	i	i	i	.	.	.	.
Cc1nc(SCC(=O)NCC2CCCO2)c2c3c(sc2n1)CCCC3 (stereo unspecified)	i	i	i	i	.	.	.	.
Cc1cccc(CS(=O)(=O)Cc2ccc(C(=O)NC3CCCCC3)o2)c1	i	i	i	i	.	.	.	.
Cc1cc(C(=O)CSc2nc3ccccc3o2)c(C)n1CC1CCCO1 (stereo unspecified)	i	i	100*	i	i	i	-1.1	-24
CCC(C)(C)NC(=O)CN(C(=O)c1csnn1)c1ccccc1-c1ccccc1	i	i	i	i	.	.	.	.
CCOc1ccc2c(c1)C(N(CCN1CCOCC1)C(=S)Nc1ccccc1OC)CC(C)(C)O2 (stereo unspecified)	i	i	i	i	.	.	.	.
CCc1nn(C(C)C(=O)NCCN2CCN(c3cccc(C)c3C)CC2)c(=O)c2cc3occc3n12 (stereo unspecified)	i	i	i	i	i	i	-1	2
Cc1cc(C)n(CC(=O)c2ccccc2)c(=O)c1C#N	i	i	100*	i	i	i	-0.9	-8
Cn1c(CN2CCCCC2)nc2cc(NC(=O)c3ccc(Cl)cc3)ccc21	i	i	100*	i	23%*	i	-1.2	-3
CCC1(O)CCCC2C3CCC4CC(=O)CCC4(C)C3C(=O)CC21C (stereo unspecified)	.	i	.	.	.	.	.	.
O=C(O)CN1C(=O)CSC1=S	i	.	i	i	.	.	.	.
COc1cc(/C=C2/CCC/C(=C\c3cc(O)c(OC)c(Cl)c3)C2=O)cc(Cl)c1O	i	i	i	i	i	i	-0.78	-38
O=C(O)c1ccc(CSc2nnc(-c3cccnc3)n2-c2ccc(Br)cc2)cc1	i	i	i	i	.	.	.	.
Cc1oncc1-c1csc(-c2ccccc2Cl)n1	i	i	i	i	.	.	.	.
